Results filed as inconclusive are left out. The source made the active and inactive calls. Calls follow the shape of the dose curve; as a rule, active = well fitted curve in the direction sought with a large enough effect; inconclusive = small, poorly fitted or top-dose-only effect, or another doubt; inactive = no such curve, though single readings can be large; an effect the other way counts as inactive or inconclusive.

A short description of assay [1]: qHTS of pediatric cancer cell lines to identify multiple opportunities for drug repurposing: Confirmatory screen for LAN-5 cells (AID 1347113). Also: nearly all actives have a fitted effect of over 65% in size. In a few lines: (§1)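 Viability after 48 h compound treatment at 37C, 500-1,000 cells/well, read as ATP luminescence with CellTiter-Glo. Primary screens used 11-point (MIPE, 0.78 nM-46 µM) or 8-point (NPC, 0.59 nM-46 µM) final concentrations; follow-up screens used 11-point dilutions.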
Background: qHTS replaces the single test concentration by a dilution series.

A short description of assay [2]: qHTS of pediatric cancer cell lines to identify multiple opportunities for drug repurposing: Confirmatory screen for MG 63 (6-TG R) cells (AID 1347119). Also: nearly all actives have a fitted effect of over 55% in size. In a few lines: as §1
A short description of assay [3]: qHTS of pediatric cancer cell lines to identify multiple opportunities for drug repurposing: Confirmatory screen for control Hh wild type fibroblast cells (AID 1347121). Also: nearly all actives have a fitted effect of over 70% in size. In a few lines:
as §1

Assay [4] in a line: qHTS of pediatric cancer cell lines to identify multiple opportunities for drug repurposing: Confirmatory screen for U-2 OS cells (AID 1347122). Also: nearly all actives have a fitted effect of over 65% in size. In a few lines: as §1
Assay [5] in a line: qHTS of pediatric cancer cell lines to identify multiple opportunities for drug repurposing: Confirmatory screen for SK-N-MC cells (AID 1347111).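 Also: cells exposed to compound for 48 h before the readout; nearly all actives have a fitted effect of over 70% in size.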 The gist of the method: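 SK-N-MC cells at 500-1,000 cells/well in growth media were pre-incubated 5 h, then exposed to compounds at 11-point dilutions for 48 h at 37 degrees C, 5% CO2. Viability was read as CellTiter-Glo luminescence.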

A short description of assay [6]: qHTS of pediatric cancer cell lines to identify multiple opportunities for drug repurposing: Confirmatory screen for DAOY cells (AID 1347114). Also: nearly all actives have a fitted effect of over 65% in size. The gist of the method:
(§2)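 Viability measured as metabolically active cells via CellTiter-Glo luminescence following 48 hours of compound exposure, 11-point dilutions in confirmatory testing. 500-1,000 cells/well plated 5 hours before dosing; controls were DMSO and 2.3 µM bortezomib.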

Assay [7] can be described thus: qHTS of pediatric cancer cell lines to identify multiple opportunities for drug repurposing: Confirmatory screen for SJ-GBM2 cells (AID 1347116). Also: nearly all actives have a fitted effect of over 60% in size. The gist of the method:
as §2

Assay [8] in a line: qHTS of pediatric cancer cell lines to identify multiple opportunities for drug repurposing: Confirmatory screen for BT-37 cells (AID 1347117). Also: nearly all actives have a fitted effect of over 55% in size. The gist of the method:
as §1

The nature of assay [9]: qHTS of pediatric cancer cell lines to identify multiple opportunities for drug repurposing: Confirmatory screen for TC32 cells (AID 1347118). Also: nearly all actives have a fitted effect of over 65% in size. The gist of the method:
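Measured quantity: luminescence from CellTiter-Glo, reflecting metabolically active TC32 cells following 48 h of compound. Curves came straight from multi-point titrations, with 8 or 11 points in primary and 11 in confirmatory screening.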

Assay [10] is described as follows: qHTS of pediatric cancer cell lines to identify multiple opportunities for drug repurposing: Confirmatory screen for NB-EBc1 cells (AID 1347115). Also: nearly all actives have a fitted effect of over 45% in size. In a few lines: as §1
Potency is read from the fitted curve at half-maximal effect.

In the case of `CS(=O)(=O)Nc1ccc([N+](=O)[O-])cc1Oc1ccccc1`, the Potency result in [1], in assay [3] and in [4] was “inactive” each time. In [2], the Potency was 16500 nM (active).

For `NC12CC3CC(CC(C3)C1)C2`, the Potency entry in [5], in assay [1], in assay [6], in assay [7], in assay [8] and in assay [9] was “inactive” each time. The Potency entry in assay [3] and in assay [4] was “inactive” throughout.

For the compound `O=C1c2c(O)ccc(O)c2C(=O)c2c(NCCNCCO)ccc(NCCNCCO)c21`, the Potency in assay [5] is 0.208 µM (active); in [1], 165 nM (active); in [6], 7.37 µM (active); in assay [10] it was 0.414 µM (active); in [7], 2.08 µM (active); in assay [8] it was 0.261 µM (active). In addition, the Potency was 0.131 µM (active) in assay [9], 414 nM (active) in assay [2], 14.7 µM (active) in assay [3] and 5.22 µM (active) in [4].

For the compound `CC(CCc1ccc(O)cc1)NCCc1ccc(O)c(O)c1` (configuration not stated), the Potency was 9.27 µM (active) in [5], 5.85 µM (active) in assay [10] and 20.8 µM (active) in [9]. For the same compound, the Potency result in assay [1], in assay [6], in [2], in assay [3] and in assay [4] was “inactive” each time.

With `CCCCc1oc2ccccc2c1C(=O)c1cc(I)c(OCCN(CC)CC)c(I)c1`, the Potency in assay [5] is 22.4 µM (active); in assay [1] it was 35500 nM (active); in assay [6], 31.6 µM (active); in assay [10], 56.2 µM (active); in assay [7] it was 79.4 µM (active); in [8], 50.1 µM (active). Besides, the Potency in [9] is 28.2 µM (active); in [2], 39800 nM (active); in assay [3] it was 70.8 µM (active); in [4] it was 28.2 µM (active).

In the case of `CC(C)Cc1ccc(C(C)C(=O)O)cc1` (configuration not stated), the Potency is 3.69 µM (active) in [5], 3.69 µM (active) in assay [6], 1.31 µM (active) in assay [7] and 3.69 µM (active) in assay [9]. In addition, the Potency result in [10], in assay [8], in assay [2] and in [3] was “inactive” in each case.

For `COc1cc2c(c(OC)c1OC)-c1ccc(OC)c(=O)cc1[C@@H](NC(C)=O)CC2`, the Potency in [5] was 0.0398 µM (active); in assay [1], 89.1 nM (active); in assay [6], 0.02 µM (active); in assay [8] it was 0.0562 µM (active); in [9], 0.0355 µM (active); in assay [2], 100 nM (active). The Potency in [4] was 0.112 µM (active). The Potency result in assay [3] is “inactive”.

With `CN1CCN(CCCN2c3ccccc3Sc3ccc(Cl)cc32)CC1`, the Potency in [5] is 3.69 µM (active); in assay [1], 16500 nM (active); in assay [6] it was 20.8 µM (active); in [8], 16.5 µM (active); in assay [4], 5.85 µM (active). For the same compound, the Potency entry in [10] and in assay [3] was “inactive” each time.

As to `CC(C)NCC(O)c1ccc(O)c(O)c1` (configuration not stated), the Potency in assay [5] was 2.33 µM (active); in assay [8], 5.22 µM (active); in assay [4], 7.37 µM (active). Moreover, the Potency result in assay [6], in [10] and in [3] was “inactive” in each case.

As for `NC(=O)NO`, the Potency result in assay [5], in assay [1], in assay [6], in assay [10], in assay [8] and in [2] was “inactive” in each case. Moreover, the Potency result in assay [3] is “inactive”. The figures for the Potency in assay [9] and in assay [4] were 20.8 µM (active) and 23.3 µM (active), respectively.

For the compound `O=C(c1ccc(OCCN2CCCCC2)cc1)c1c(-c2ccc(O)cc2)sc2cc(O)ccc12`, the values for the Potency in assay [5], in [6] and in assay [9] were 16.5 µM (active), 32.9 µM (active) and 16.5 µM (active), respectively. The Potency result in [10], in [3] and in assay [4] was “inactive” each time.

Consider `Clc1ccc2nsnc2c1NC1=NCCN1`, for which the Potency entry in [5], in assay [1], in assay [6], in assay [10], in [7] and in assay [9] was “inactive” in each case. The Potency result in [2], in assay [3] and in assay [4] was “inactive” each time.

As to `CC#C[C@]1(O)CC[C@H]2[C@@H]3CCC4=CC(=O)CCC4=C3[C@@H](c3ccc(N(C)C)cc3)C[C@@]21C`, the Potency entry in assay [10], in [7], in assay [2] and in assay [3] was “inactive” each time. Also, the Potency in assay [9] is 18.5 µM (active).

Consider `CC(C)C(=O)Nc1ccc([N+](=O)[O-])c(C(F)(F)F)c1`, for which the Potency entry in [1], in assay [10] and in [3] was “inactive” in each case. The Potency in [6] is 16.5 µM (active).

In the case of `CC[C@@]1(O)C(=O)OCc2c1cc1n(c2=O)Cc2cc3c(CN(C)C)c(O)ccc3nc2-1`, the Potency was 0.0465 µM (active) in assay [5]; 185 nM (active) in [1]; 5.22 µM (active) in [6]; 0.0928 µM (active) in assay [10]; 1.31 µM (active) in assay [7]; 0.117 µM (active) in assay [8]. The Potency is 0.0585 µM (active) in [9], 329 nM (active) in assay [2] and 10.4 µM (active) in assay [4]. Also, in [3], the Potency result was “inactive”.

Regarding `Clc1ccc(C(c2ccccc2Cl)C(Cl)Cl)cc1` (configuration not stated), the Potency result in [1], in assay [10], in [7], in assay [9], in assay [3] and in assay [4] was “inactive” in each case.

Consider `O=C(Nc1ccc([N+](=O)[O-])cc1Cl)c1cc(Cl)ccc1O`, for which the Potency in assay [5] is 4.07 µM (active); in assay [1] it was 3230 nM (active); in [6] it was 1.02 µM (active); in [10], 1.44 µM (active); in assay [7], 4.07 µM (active); in [8], 1.44 µM (active). Besides, the Potency is 2.04 µM (active) in assay [9], 1620 nM (active) in assay [2], 3.62 µM (active) in assay [3] and 4.56 µM (active) in assay [4].

Turning to `CC(COc1ccccc1)N(CCCl)Cc1ccccc1` (configuration not stated), the Potency was 10.4 µM (active) in assay [5], 20800 nM (active) in assay [1], 18.5 µM (active) in assay [8] and 7.37 µM (active) in [9]. For the same compound, the Potency result in assay [4] was “inactive”.

As to `CN(C)CCCN1c2ccccc2CCc2ccc(Cl)cc21`, in assay [6], the Potency is 20.8 µM (active). The Potency result in assay [10], in [7], in assay [9] and in assay [3] was “inactive” throughout.

For the compound `COC(=O)Nc1nc2ccc(C(=O)c3cccs3)cc2[nH]1`, the Potency in [5] was 0.147 µM (active); in [1] it was 522 nM (active); in [6] it was 0.131 µM (active); in [8] it was 0.329 µM (active); in assay [9] it was 0.131 µM (active); in assay [2], 147 nM (active). The Potency in [4] was 0.208 µM (active). Also, the Potency result in [3] was “inactive”.

Take `CCC1(c2ccccc2)C(=O)NCNC1=O`: the Potency result in assay [1], in [6], in assay [10], in assay [7], in [8] and in assay [2] was “inactive” throughout. In addition, the Potency result in [3] and in assay [4] was “inactive” in each case.

As for `CS(=O)(=O)CCNCc1ccc(-c2ccc3ncnc(Nc4ccc(OCc5cccc(F)c5)c(Cl)c4)c3c2)o1`, the Potency result in assay [10] is “inactive”. For the same compound, in assay [4], the Potency was 20.8 µM (active).

Consider `CN(Cc1cnc2nc(N)nc(N)c2n1)c1ccc(C(=O)N[C@@H](CCC(=O)O)C(=O)O)cc1`, for which the Potency was 0.0369 µM (active) in assay [5], 0.117 µM (active) in assay [6] and 0.0369 µM (active) in assay [9]. Besides, the Potency entry in assay [1], in [2] and in assay [3] was “inactive” in each case.

Source of the values: PubChem BioAssay (NCATS).
